Results filed as inconclusive are left out. Where a call stands in place of a potency, no number is given. Calls of active or inactive are those of the source. Calls come from the whole dose curve; as a rule, active = well fitted cell-killing curve with a large enough effect; inconclusive = small, poorly fitted or top-dose-only effect, or effect the other way; inactive = no such curve, though single readings can be large or run the other way.

In PubChem BioAssay (NCATS) one finds Potency data, which are given here for 40 compounds.
Potency is the fitted concentration of half-maximal effect.

A short description of the experiment: Quantitative highthroughput screen to assess conditional lethalithy of NOMO1 cells grown in Human Plasma-Like Medium with dialyzed fetal bovine serum (HPLM+ds) (AID 1963878). Note: nearly all actives have a fitted effect of over 35% in size. The settings on record: NOMO1 AML cells in HPLM+ds, CellTiter-Glo viability, 48 h; series mostly up to 45.8 µM. The source says:
Assay Provider: Jason Cantor Ph.D.
Department of Biochemistry
University of Wisconsin-Madison, Madison, WI, USA
Chemical screening studies have identified drug sensitivities across hundreds of cancer cell lines but most putative therapeutics fail to translate. Discovery and development of drug candidates in models that more accurately reflect nutrient levels in human blood is a major challenge. Here we performed high-throughput screens in conventional versus Human Plasma-Like Medium (HPLM) to identify compounds that were "missed" when screening using the artificial culture condition. Sets of conditional anticancer compounds spanned phases of clinical development and included non-oncology drugs were assessed. […] We also traced conditional phenotypes for several chemotherapeutics to availability of HPLM-specific metabolites and confirmed others for compounds whose reported targets are encoded by nonessential genes. Our findings establish generalizable strategies for exploiting conditional lethality in HPLM to reveal therapeutic candidates and mechanisms of action in cancer cells.
Described herein are the results of each viability screens against three cell lines: NOMO1 (an acute myeloid leukemia cell line); P12-Ichikawa (a T-cell acute lymphoblastic leukemia); and SEM (a B-cell ALL). Each assay was screened using 3 different cell culture media: homemade human plasma-Like medium with 10% dialyzed fetal bovine serum (HPLM+ds); RPMI1640 with 10% untreated FBS and 5mM glucose (RPMI+s); and RPMI1640 with 10% dialyzed fetal bovine serum and 5 mM glucose (RPMI+ds).
PROTOCOL TABLE (as described by Inglese J, Shamu CE and Guy RK. 2007)
SEQUENCE No. (e.g., 1, 2, 3, etc.); […] (e.g., Cells, Incubation, Reagent, etc.); VALUE and DESCRIPTION.
1; Cells; 5 uL; white, solid bottom 1536-well Greiner assay plate.
2; Compounds; 23 nL; Kalypsis pin tool (Wako USA) equipped with a 1536-well pin head to transfer to the assay plates.
3; Incubation; 48 hours; 37C incubation.
4; Reagent; 3 uL; CellTiter Glo (Promega).
5; Incubation; 5 min, room temperature
6; Detection; Luminescence, Viewlux PerkinElmer.
NOTES (numbers refer to Sequence numbers above)
1. Briefly, 5 ul of cell reagent was dispensed using a Multidrop Combi Dispenser. The NOMO1 and SEM cells were plated at 500 cells/well and the P12-Ichikawa line at 1000 cells/well.
2. After seeding the cells, 23 nL of MIPE 4.1 library compounds (in DMSO) were added to each plate using a Kalypsys 1536 Pintool dispenser. Bortezomib at final concentration of […] and DMSO were added to each plate as positive and negative controls respectively. For each screen, MIPE 4.1 compounds were added over an eleven-point concentration range […] in 3-fold dilutions.
3. Each plate was covered with a stainless steel gasketed lid to prevent evaporation and incubated for 48 hour at 37C, 95% relative humidity, and 5% CO2.
4-5. Three microliter CellTilter-GloTM luminescent substrate mix (Promega) reagent was added to the assay plate and incubated at room temperature for 5 min.
6. The luminescence signal was measured using a ViewLux (PerkinElmer) multiplate reader with a 2 second exposure time per plate. Data for each compound were normalized as percent viability such that measurements for DMSO and the empty well controls in each plate were defined as 100% and 0%, respectively.
A general note: Cellular ATP, detected with luciferase, serves as a proxy for viable cell number.
In the case of `COC[C@H]1OC(=O)c2coc3c2[C@@]1(C)C1=C(C3=O)C2CCC(=O)[C@@]2(C)C[C@H]1OC(C)=O` (stereo not given in full), the Potency result was “inactive”.
Take `COc1ccc2c(c1)CN(C)CC2c1ccc(Cl)c(Cl)c1` (stereo not given): the Potency was 3.32 µM (active).
The value for `CC(C)[C@]12O[C@@H]1[C@@H]1O[C@]13[C@]1(O[C@H]1C[C@@H]1C4=C(CC[C@@]13C)C(=O)OC4)[C@H]2O` was 0.0012 µM (active).
Then `CCOc1ccccc1-n1c(C(C)N2CCN(C(=O)COc3ccc(Cl)cc3)CC2)nc2ccccc2c1=O` (stereo not given), with 0.741 µM (active).
The value for `Cc1c(C(=O)Nc2cccc(C(F)(F)F)c2)cc(-c2ccccc2)n1CCCN1CCOCC1` was “inactive”.
Regarding `CC1=C(O)C(=O)C=C2C1=CC=C1[C@@]2(C)CC[C@@]2(C)[C@@H]3C[C@](C)(C(=O)O)CC[C@]3(C)CC[C@]12C`, the Potency was 2.96 µM (active).
The value for `C[C@](O)(CS(=O)(=O)c1ccc(F)cc1)C(=O)Nc1ccc(C#N)c(C(F)(F)F)c1` was “inactive”; that for `CCc1c(C(=O)C(N)=O)c2c(OCC(=O)O)cccc2n1Cc1ccccc1` was “inactive”; that for `C[C@@]12OC(=O)[C@]1([C@@H](O)[C@@H]1C=CCCC1)NC(=O)[C@H]2CCCl` was 0.166 µM (active).
Then `O=c1[nH]c2ccccc2n1CCCN1CCC(n2c(=O)[nH]c3cc(Cl)ccc32)CC1`, with “inactive”; and `CC(N[C@H]1C[C@H]1c1ccccc1)c1ccc2c(c1)OCCO2` (stereo not given in full), with “inactive”.
Then `CC(C)(C)[C@]1(O)C[C@@H]2OC(=O)C[C@@]23C(=O)O[C@@H]2OC(=O)[C@H](O)C213` (stereo not given in full), with “inactive”.
Regarding `CCNC(=O)CC1N=C(c2ccc(Cl)cc2)c2cc(OC)ccc2-n2c(C)nnc21` (stereo not given), the Potency result is “inactive”.
The value for `COc1ccc(CC2NCCc3cc(OC)c(OC)cc32)cc1OC` (stereo not given) was “inactive”.
Then `CN[C@@H]1Cc2cccc3[nH]c(=O)n(c23)C1`, with “inactive”; and `CCCC[N+]1(C)[C@H]2CC(OC(=O)[C@H](CO)c3ccccc3)C[C@H]1[C@H]1O[C@H]12` (stereo not given in full), with 11.8 µM (active); and `COC1=CC(C)=C[C@@H](C)[C@@H](O)[C@@H](C)CC(C)=CC=C[C@H](OC)[C@H]([C@@H](C)[C@@H](O)[C@H](C)[C@@]2(O)C[C@@H](O)[C@H](C)[C@@H](C(C)C)O2)OC1=O`, with 0.0662 µM (active).
Regarding `NCC1(CC(=O)O)CCCCC1`, the Potency result is “inactive”.
The value for `C[C@]12Cc3cn[nH]c3C[C@@H]1CC[C@@H]1[C@H]2CC[C@@]2(C)[C@H]1CC[C@]2(C)O` was “inactive”; that for `C[C@H]([C@H](O)CCC(C)(C)O)[C@H]1CC[C@@]2(O)C3=CC(=O)[C@@H]4C[C@@H](O)[C@@H](O)C[C@]4(C)[C@@H]3CC[C@]12C` was “inactive”.
The value for `C[C@]12CCC(=O)C=C1CC[C@@H]1[C@H]3CC[C@](C)(O)[C@@]3(C)CC[C@@H]12` was “inactive”; that for `COc1cc(C(=O)N2CC[C@@H](O)[C@@H](N)C2)cc2nc(-c3cc4ccccc4n3CC3CC3)n(C)c12` was 0.234 µM (active).
Then `C[C@]12CC[C@@H]3c4ccc(OC(=O)N(CCCl)CCCl)cc4CC[C@H]3[C@@H]1CC[C@@H]2OP(=O)(O)O`, with 18.7 µM (active); and `CC(=Cc1csc(C)n1)[C@@H]1C[C@H]2O[C@@H]2CCC[C@H](C)[C@@H](O)[C@@H](C)C(=O)C(C)(C)[C@@H](O)CC(=O)O1`, with “inactive”; and `C[C@@H]1O[C@@H](O[C@@H]2C=C3CC[C@@H]4[C@@H](CC[C@]5(C)[C@H](c6ccc(=O)oc6)CC[C@@]45O)[C@@]3(C)CC2)[C@H](O)[C@H](O)[C@H]1O`, with 0.0332 µM (active).
In the case of `NC1=NC(=O)N2CC12` (stereo not given), the Potency is 4.18 µM (active).
The value for `c1cc2c(cc1[C@H]1OC[C@H]3[C@H]1CO[C@H]3c1ccc3c(c1)OCO3)OCO2` was “inactive”; that for `CC(=O)Nc1ccc(OC[C@](C)(O)C(=O)Nc2ccc([N+](=O)[O-])c(C(F)(F)F)c2)cc1` was “inactive”; that for `CC(O)=C(C#N)C(=O)Nc1cc(Br)ccc1Br` was “inactive”.
Then `COC[C@@H](NC(C)=O)C(=O)NCc1ccccc1`, with 18.7 µM (active); and `CCOC(=O)c1c(C(C#N)=CN)c2ccc(Cl)c(Cl)c2n1C`, with “inactive”.
The value for `CC1(N2CCC(n3c([C@@H]4CCCNC4)nc4ccccc43)CC2)CCCCCCC1` was 13.2 µM (active); that for `CC[C@@H]1[C@@H](C)O[C@@](O)([C@@H](C)[C@H](O)[C@H](C)[C@H]2OC(=O)C=CC=C[C@@H](C)[C@@H]([C@@H](C)[C@@H](O)[C@H](C)[C@@]3(O)C[C@H](O[C@H]4C[C@H](O)[C@H](O)[C@H](C)O4)[C@H](CC)[C@@H](C)O3)OC(=O)C=CC=C[C@@H]2C)C[C@H]1O[C@H]1C[C@H](O)[C@H](O)[C@H](C)O1` was 2.96 µM (active); that for `CCOC(=O)c1cncn1[C@H](C)c1ccccc1` was “inactive”.
On to `COc1ccc2c(c[n+](C)c3c4cc5c(cc4ccc23)OCO5)c1OC`, for which the Potency was 20.9 µM (active).
Consider `O=[N+]([O-])c1ncc[nH]1`, for which the Potency entry was “inactive”.
Then `CC(C)N(CCNC(=O)CN1CCCC1=O)C(C)C`, with “inactive”.
Then `CC(=O)N(C)c1cccc(-c2ccnc3c(C(=O)c4cccs4)cnn23)c1`, with “inactive”.
Then `Cc1nc(-c2ccc(-c3ccc(C(=O)N4CCc5cc6c(cc54)C4(CCN(C)CC4)CO6)cc3)c(C)c2)no1`, with “inactive”; and `CC(=CCCC1=CCC(C2=CC(=O)OC2O)OC1O)CCC1=C(C)CCCC1(C)C` (stereo not given), with “inactive”.
